Most compounds without a hit are left out; they make up all but 1% or so of the library.
NPSR antagonist = neuropeptide S receptor (human) antagonism, cAMP. CHO-NPSR cells, cAMP TR-FRET, antagonist mode. Potency, µM (series often up to 38.3 µM), without a hit: top-dose activity change, negative = inhibition, usual class: inhibitors. Q6W5P4. 220,000 tested, 1% active; also: potency is read from the fitted curve at half-maximal effect; % is scaled to controls: 0 for no effect and ±100 for the full control effect; nearly all actives have a fitted effect of over 50% in size
FBPA coupling cs = coupling enzyme interference in Giardia aldolase counter-screen | coupling enzyme system counterscreen, AmpLite Red fluorescence | 290,000 tested, 0.67% active | activity change, negative = inhibition, % at 58.2 µM, hits read low | AID 2472; in the data active = activity change below about -30%; also: % is scaled to controls: 0 for no effect and ±100 for the full control effect
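First, compound is pin-transferred into glyceraldehyde-3-phosphate coupling-enzyme reagent at 57.5 uM final and held 10 min at RT. Next, substrate, coupling system and AmpLite Red are added. After 20 min RT, fluorescence (525/598 nm) is read.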
TCR act = activators of T cell receptors. 330,000 tested, under 10 active. primary human leukocytes, anti-CD3, IL-2 HTRF, 48 h. AID 504894. Potency, µM (highest dose often 9.22 µM), for inactives: top-dose activation of IL-2 secretion, actives largely listed as activators; also: % of control where 0% means no effect
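Primary human leukocytes incubated 48 hr with anti-CD3 beads plus compound, without co-stimulation. Secreted IL-2 measured by HTRF (europium cryptate/d2 anti-IL-2 pair, 320 nm excitation, 665 nm emission).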
TR SRC2 fluor cs = Texas Red fluorescence interference in TRb-SRC2 counter-screen; TRb/SRC2 Texas Red total fluorescence interference; Potency, µM (series often up to 106 µM), for inactives: top-dose fluorescence change, negative = quenching; 280,000 tested, 0.29% active; AID 1479; active = well fitted curve in either direction with a large enough effect; inconclusive = small, poorly fitted or top-dose-only effect; also: potency is read from the fitted curve at half-maximal effect; % is scaled to controls: 0 for no effect and ±100 for the full control effect
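Flags fluorescent or light-absorbing compounds by total fluorescence, S + 2P, at 555 nm excitation and 632 nm emission. Mixture: 20 nM Texas Red SRC2 peptide, 0.6 uM human TRb LBD, 1 uM T3, 5% DMSO; compound exposure 5 h at ambient temperature.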
TSHR antag = human thyrotropin receptor antagonism. TSHR-expressing cells, TSH-stimulated cAMP HTRF, 2 h; hits give low values. activity change, negative = inhibition, % at 11.5 µM. 330,000 tested, 0.2% active. AID 504810;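 active = activity change below a set negative limit, meaning inhibition stronger than a set level, cut at about -70% in these data; inconclusive = activity change between two set negative limits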; also: % is scaled to controls: 0 for no effect and ±100 for the full control effect
Target sequence (P16473 whole entry, looked up): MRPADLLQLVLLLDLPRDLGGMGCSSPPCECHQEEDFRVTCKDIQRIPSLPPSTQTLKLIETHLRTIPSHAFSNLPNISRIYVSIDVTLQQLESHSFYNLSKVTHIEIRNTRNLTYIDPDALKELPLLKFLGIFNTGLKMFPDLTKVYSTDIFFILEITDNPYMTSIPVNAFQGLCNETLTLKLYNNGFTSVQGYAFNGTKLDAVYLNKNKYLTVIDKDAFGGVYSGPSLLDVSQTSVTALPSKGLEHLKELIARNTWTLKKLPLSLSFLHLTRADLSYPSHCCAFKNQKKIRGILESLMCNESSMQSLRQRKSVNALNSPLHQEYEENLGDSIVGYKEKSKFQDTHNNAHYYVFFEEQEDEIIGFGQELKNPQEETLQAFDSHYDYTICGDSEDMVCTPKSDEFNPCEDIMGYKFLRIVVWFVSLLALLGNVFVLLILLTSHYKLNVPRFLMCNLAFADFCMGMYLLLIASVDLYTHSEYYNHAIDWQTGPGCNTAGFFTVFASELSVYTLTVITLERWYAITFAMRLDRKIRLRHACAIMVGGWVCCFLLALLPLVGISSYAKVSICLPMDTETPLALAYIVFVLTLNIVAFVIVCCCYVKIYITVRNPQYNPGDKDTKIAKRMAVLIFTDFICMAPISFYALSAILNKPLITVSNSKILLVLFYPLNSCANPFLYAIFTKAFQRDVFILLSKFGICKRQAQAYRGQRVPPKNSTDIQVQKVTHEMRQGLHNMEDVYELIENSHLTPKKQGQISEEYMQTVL
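Read-out is FRET at 665 nm (cryptate excitation 337 nm) from a cryptate-tagged anti-cAMP antibody, competed by cell cAMP against cAMP-d2. Compounds are tested on freshly harvested TSHR cells challenged with 4nM TSH (EC80) for 2 hours at 37 deg C.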
TRb SRC2 PPI = disrupts binding of human TR beta to SRC2; TRbeta-SRC2 peptide binding, fluorescence polarization; receptor liganded with 1 µM T3; Potency, µM (top dose mostly 106 µM), for the others: at the top dose activity change, negative = inhibition, usual class: inhibitors; AID 1469; P10828; 280,000 tested, 0.065% active;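 also: potency is read from the fitted curve at half-maximal effect; plate controls were bound peptide for no effect and peptide without receptor for full effect; nearly all actives have a fitted effect of over 50% in size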
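Fluorescence polarization of 20 nM Texas Red SRC2 peptide (20-aa NR interaction domain) bound to 0.6 uM human TRb ligand-binding domain, with 1 uM T3, after 5 hr at ambient temperature; inhibition seen as decreased polarization.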
* hit, by the source's call; ? = inconclusive; · = no result given; ! = not active in a repeat; [ ] = remark or other dose. Unless noted, calls follow the shape of the dose curve; as a rule, active = well fitted curve in the direction sought with a large enough effect; inconclusive = small, poorly fitted or top-dose-only effect, or another doubt; inactive = no such curve, though single readings can be large; an effect the other way counts as inactive or inconclusive.

SMILES	NPSR antagonist	FBPA coupling cs	TCR act	TR SRC2 fluor cs	TSHR antag	TRb SRC2 PPI
CC(C)C[C@H](NC(=O)c1nc[nH]c1C(=O)NC1CCN(C(=O)OC(C)(C)C)CC1)C(=O)OC(C)(C)C	?	-13	0%	0%	9	0%
COc1ccc2[nH]c(C)c(CCN(Cc3cccs3)C(=S)Nc3cccc(F)c3)c2c1	-29%[46.1 µM]	-43*	-1%	3%	3	21%
CC(C)OCCCn1c(=O)c2ccccc2n2c(CCC(=O)N3CCN(c4ccccn4)CC3)nnc12	·	·	-1%	·	-5	·
CCN(C(=O)c1ccc2c(c1)N(Cc1cccc(Cl)c1)C(=O)c1ccccc1S2=O)c1ccccc1 (configuration not stated)	·	·	·	-2%	·	-8%
CC1(C)OC(=O)C(=CNc2cccc(O)c2)C(=O)O1	-4%[46.1 µM]	-1	1%	2%	-2	3%
CC1(C)CC(=O)C2=C(C1)N(c1cccc(O)c1)C1=C(C2)C(=O)CC(C)(C)C1	-14%[46.1 µM]	-36*	-10%	0%	-2	5%
CCOc1ccc(C2=Cc3cc(OC)c(OC)cc3C(=C(Cl)Cl)O2)cc1	-8%[46.1 µM]	-9	·	-19%	1	28µM*
O=C(O)c1cc(N=Nc2ccc(-c3ccc(N=Nc4ccc(O)c(C(=O)O)c4)cc3)cc2)ccc1O	·	13	·	28µM*[quencher]	·	?
COc1ccc(CNc2ccc3cn[nH]c3c2)c(OC)c1OC	-5%[46.1 µM]	-47*	·	-4%	-5	-18%
Cc1ccc(C)c(NC(=O)CN(CCc2ccccc2)S(=O)(=O)c2ccccc2)c1	·	·	·	2%	·	-2%
CCCCN(CC)S(=O)(=O)c1ccc(C(=O)N(CCCN(C)C)c2nc3cc(C)cc(C)c3s2)cc1	10µM*	-2	-12%	-2%	-3	8%
COc1ccc(CNC(=O)COC(=O)c2cc(-c3ccc(Cl)s3)nc3ccccc23)cc1	10µM*	-3	11%	-7%	-9	2%
Cc1ccc(NC(=O)NCCCl)cc1S(=O)(=O)N1CCOCC1	0%	-1	-1%	4%	-5	-2%
CCOC(=O)c1c(C)[nH]c(C=Nc2ccc(OC)cc2)c1O	?	-6	-3%[46.1 µM]	-2%	-17	-9%
COc1cc(/C=C2\CC/C(=C\c3cc(OC)c(OC)c(OC)c3)C2=O)cc(OC)c1OC	-11%	-2	-10%[46.1 µM]	-1%	-31	0%
O=S(=O)(Nc1cc(Sc2cccc3cccnc23)c(O)c2ccccc12)c1ccc(F)cc1	-7%	-53*	3%[46.1 µM]	-9%	2	?
O=C(NNC(=S)Nc1ccc(OC(F)F)cc1)c1cc2c(s1)CCCC2	20%	1	-2%[46.1 µM]	631µM*[quencher]	23	-13%
CCOc1ccc(/C=C/c2nc(C#N)c(NCCc3ccccc3)o2)cc1	·	·	·	0%	·	3%
CCCN1CCN(CCCNC(=O)c2cc3c(s2)-c2ccccc2OC3)CC1	·	0	-4%	-3%	-72*	3%
Cc1oc(/N=C/c2c(O)ccc3ccccc23)c(C#N)c1C	1%[46.1 µM]	-30*	·	6%	-8	12%
CCCn1cc(S(=O)(=O)c2cc(C)ccc2C)c(=O)c2cc(F)c(N3CCOCC3)cc21	·	·	·	25µM*[quencher]	·	?
CCOc1ccccc1C(=O)N(Cc1ccc(N(C)C)cc1)Cc1ccco1	·	·	·	?	·	-11%
Cc1ccc2[nH]c(C)c(CC(=O)O)c2c1	-7%[46.1 µM]	-40*	6%	1%	6	3%
COc1ccc2c(C#N)c3ccccn3c2c1	-33%	-37*	-3%	-5%	8	-1%
O=C(CSc1nc(C2CC2)nc2ccccc12)N1CCCCC1	·	3	-12%	·	7	·
SMILES	NPSR antagonist	FBPA coupling cs	TCR act	TR SRC2 fluor cs	TSHR antag	TRb SRC2 PPI
CN(Cc1ccccc1)C(=O)c1nc(-c2ccc(Cl)cc2)n2c1CCCCC2	·	·	·	-16%	·	6%
O=C1c2ccccc2C(=O)c2c1ccc(O)c2O	·	0	11%	-10%	·	-16%
Cc1nnc(SCc2nc(-c3ccc(Cl)cc3)no2)n1-c1ccc(F)cc1	·	·	·	?	·	-27%[53 µM]
O=C(CN1C(=O)C2CC=C(Cl)CC2C1=O)N1CCOCC1 (configuration not stated)	-15%[46.1 µM]	-36*	0%[46.1 µM]	2%	15	-2%
COc1ccc(-c2csc(NC(=O)C3=NN(c4ccccc4)C(=O)CC3)n2)cc1	14%	2	·	-2%	-78*	-2%
Oc1ccc(C=Nc2ccccc2-c2nc3ccccc3[nH]2)c(O)c1	?	-7	-7%[46.1 µM]	0%	-10	0%
CC1=NN2C(=N)/C(=C\c3cc(C)n(-c4ccc(C)cc4)c3C)C(=O)N=C2S1	13µM*	4	-4%	-2%	-11	-3%
CCCN(CCC)C(=O)Cn1c(=O)n(-c2ccc(CC)cc2)c(=O)c2c3c(sc21)CCC3	·	·	·	0.2µM*[quencher]	·	-6%
CCCCOc1ccc(C(=O)NCCc2sc3nc(-c4ccc(OC)cc4)nn3c2C)cc1	·	·	·	-1%	·	-8%
Cc1cccc(NC(=O)c2ccc(-n3cccn3)c([N+](=O)[O-])c2)c1	-10%[46.1 µM]	-33*	-2%	0%	-45	-3%
CCC(Sc1ncccc1C(=O)Oc1ccccc1Cl)C(=O)Nc1ccccc1OC (configuration not stated)	·	·	·	0%	·	-9%
Oc1ccc(NCc2ccccc2OCc2ccccc2F)cc1	?	-52*	-6%	9%[11.2 µM]	-7	35µM*!
CC(=O)C1=C(C)OC(N)=C(C#N)C1c1cccc2ccccc12 (configuration not stated)	16%	-34*	-3%	3%	-1	0%
O=C1C=C(N2CCCCC2)c2ccccc2C1=O	·	·	2%	·	·	·
Cc1cccc(C(=O)Nc2sc(-c3ccccc3)cc2C(=O)O)c1	13µM*	2	-18%	-11%	-34	7%
COc1ccc(NS(=O)(=O)c2ccc3[nH]c4c(c3c2)CCCC4)cc1OC	·	·	·	0%	·	-1%
CCN1/C(=C/c2ccc3ccccc3[n+]2CC)C=Cc2ccccc21	7.9µM*	-8	6%	-1%	?	12%
Cc1c(CCOC(=O)c2cc([N+](=O)[O-])cc([N+](=O)[O-])c2)sc[n+]1CC(=O)c1ccccc1	10µM*	-7	-7%	-2%	-9	-8%
COc1ccc(CN2CCc3nc(N4CCN(c5ccc(F)cc5)CC4)ncc3C2)c(OC)c1OC	·	·	·	-3%	·	7%
